# Screens (PubChem)
# Only some compounds are listed: those with a hit (about 11% of all), similar ones and a draw of the others.
# IMPase cell inh – cell-permeable inhibitors of inositol monophosphatase (IMPase) | P97697 | CHO-M1 cells, IP1 accumulation, HTRF TR-FRET ratio | inhibition (IP1 accumulation), % at 46.1 µM | 120,000 tested, under 10 active | AID 901; active = well fitted curve in the direction sought with a large enough effect in the signal ratio, not every such curve was filed as active; inconclusive = small, poorly fitted or top-dose-only effect, or a change in a side signal; inactive = no such curve, though single readings can be large or run the other way; the % refers to the signal ratio;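 note: cells stimulated with carbachol in lithium chloride buffer; plate controls were DMSO basal wells for no effect and reference inhibitor wells for full effect; higher means more IMPase inhibition seen as more IP1 and lower FRET ratio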
# Target sequence (P97697 whole entry, looked up): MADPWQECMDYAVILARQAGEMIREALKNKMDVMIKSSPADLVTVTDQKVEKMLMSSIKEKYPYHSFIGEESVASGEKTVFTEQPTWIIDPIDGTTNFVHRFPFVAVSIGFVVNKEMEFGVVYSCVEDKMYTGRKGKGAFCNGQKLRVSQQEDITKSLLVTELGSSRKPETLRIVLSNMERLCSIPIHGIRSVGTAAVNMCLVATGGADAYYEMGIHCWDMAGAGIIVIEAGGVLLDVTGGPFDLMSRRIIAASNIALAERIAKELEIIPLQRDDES
#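 Cellular IMPase inhibition is scored as a rise in cytosolic IP1, detected by competitive TR-FRET between d2-labelled IP1 and a europium anti-IP1 antibody. M1-expressing CHO cells were stimulated with carbachol for 30 min at 37C, with lithium (50 mM LiCl) present in the buffer.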
# ALDH1A1 inh – ALDH1A1 (human) enzyme inhibition. Purified ALDH1A1, NADH fluorescence, propionaldehyde substrate. 220,000 tested, 7.3% active. Potency, µM (doses to about 75.3 µM), without a hit: at the top dose activity, negative = inhibition, actives largely listed as inhibitors. P00352; active = well fitted inhibition curve with a large enough effect, not every such curve was filed as active; inconclusive = small, poorly fitted or top-dose-only effect, or another doubt; inactive = no such curve, though single readings can be large or run the other way;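 note: potency is the fitted concentration of half-maximal effect; plate controls were no enzyme wells and a reference inhibitor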
# HPGD inh – inhibitors of human 15-hydroxyprostaglandin dehydrogenase (HPGD); P15428; Potency, µM, for the others: at the highest dose activity change, negative = inhibition, hits mostly inhibitors; 150,000 tested, 4.3% active; purified HPGD, NADH fluorescence kinetic, PGE2 substrate; AID 894; active = well fitted inhibition curve with a large enough effect, not every such curve was filed as active; inconclusive = small, poorly fitted or top-dose-only effect, or another doubt; inactive = no such curve, though single readings can be large or run the other way; note: potency is the fitted concentration of half-maximal effect
#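 20 nM HPGD preincubated 15 min at room temperature with compound in 50 mM Tris-HCl pH 8, 0.01% Tween 20. Started with 1 mM NAD+ and 30 uM prostaglandin E2; NADH fluorescence (360/450 nm) read 5 times over 30-s intervals, last minus first.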
# PNC assembly inh – blocks assembly of the perinucleolar compartment. PC3M PTB-GFP, PNC prevalence imaging, 16 h; hits give low values. activity change (PNC), negative = inhibition, % at 10 µM. 140,000 tested, 3.1% active;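 active = readout at or below -70, meaning at least 70% loss of cells showing the perinucleolar compartment, a nuclear body marking cancer cells; inconclusive = readout between -30 and a set limit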;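 note: plate controls were DMSO wells for no effect and camptothecin positive control wells for full effect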
#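 Compounds are pinned in duplicate onto adhered PC3M cells stably expressing GFP-tagged PTB and incubated 16 h at 37 C. Cells are then fixed, nuclei stained with Hoechst, and PNC-positive cells counted.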
# NPSR antagonist – neuropeptide S receptor (human) antagonism, cAMP. Q6W5P4. CHO-NPSR cells, cAMP TR-FRET, antagonist mode. Potency, µM (titrated, usually from 38.3 µM), inactives show at the highest dose activity change, negative = inhibition, actives largely listed as inhibitors. 220,000 tested, 1% active. AID 1461; note: potency is the fitted concentration of half-maximal effect; nearly all actives have a fitted effect of over 50% in size
# Target sequence (Q6W5P4 whole entry, looked up): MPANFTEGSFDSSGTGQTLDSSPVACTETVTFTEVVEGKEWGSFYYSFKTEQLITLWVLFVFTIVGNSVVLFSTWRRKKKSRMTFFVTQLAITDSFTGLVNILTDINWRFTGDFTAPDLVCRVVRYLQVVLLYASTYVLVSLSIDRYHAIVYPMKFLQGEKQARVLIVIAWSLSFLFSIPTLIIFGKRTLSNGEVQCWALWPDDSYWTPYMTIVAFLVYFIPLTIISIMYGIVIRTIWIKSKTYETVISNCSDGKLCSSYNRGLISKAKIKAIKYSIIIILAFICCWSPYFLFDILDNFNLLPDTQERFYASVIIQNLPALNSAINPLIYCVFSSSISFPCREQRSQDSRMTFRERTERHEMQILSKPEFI
# IMPase Li inh – membrane-permeable IMPase blocker, potentiated with lithium. CHO-M1 cells, IP1 TR-FRET (IP-One), carbachol + lithium. Potency, µM (highest dose often 59.4 µM), for inactives: at the highest dose activity, negative = IMPase inhibition, most hits filed as inhibitors. 210,000 tested, 0.35% active;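 note: IP1 builds up when IMPase is blocked and the TR-FRET signal falls; potency is the fitted concentration of half-maximal effect; plate controls were basal vehicle for no effect and high inhibitor control for full effect; nearly all actives have a fitted effect of over 50% in size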
#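 CHO cells stably expressing M1 receptor (2000/well, cultured 16–30 h) treated 30 min at 37C with compound plus low lithium. Cytosolic IP1 by TR-FRET (665/620 ratio and 620 channel) after 10 min lysis; AC50 by Hill fit.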
# Starred values were filed as active, the others as inactive; ? = inconclusive; . = no result shown; [ ] = remark or other dose. Unless noted, calls come from the whole dose curve; as a rule, active = well fitted curve in the direction sought with a large enough effect; inconclusive = small, poorly fitted or top-dose-only effect, or another doubt; inactive = no such curve, though single readings can be large; an effect the other way counts as inactive or inconclusive. Unless noted, % is set by controls: 0 for no effect and ±100 for the full control effect.
SMILES,IMPase cell inh,ALDH1A1 inh,HPGD inh,PNC assembly inh,NPSR antagonist,IMPase Li inh
CCOC(=O)NC(=O)/C(N=Nc1cccc(C(F)(F)F)c1)=C(\C)O,.,7%,.,.,-9%,6%
CC1CCN(C(C)C(=O)Nc2ccccc2-c2ccccc2)CC1 (configuration not stated),1,-11%,-1%,69,?,4%[38.3 µM]
COC(=O)c1cc(=O)n(CCc2ccc(OC)cc2)c(=Nc2ccc(F)c(Cl)c2)s1,0,-2%,-13%,30,-10%[46.1 µM],24%[38.3 µM]
CSCCC(Nc1ccc(S(=O)(=O)N2CCOCC2)cc1[N+](=O)[O-])C(=O)OCC(=O)NCC(C)C (configuration not stated),.,0%,-8%,-2,8%,-3%
COc1ccc2cc(C#N)c(N3CCN(Cc4nnnn4CCC(C)C)CC3)nc2c1,3,?,-29%,-25,-15%[46.1 µM],14%
NC(=S)N=Nc1c(O)n(Cc2ccc(F)cc2)c2ccccc12,-3,1.4µM*,.,50,?,.
CCOc1ccc(N2C(=O)CC(NCCNc3ccc(C(=O)c4cccs4)cc3)C2=O)cc1 (configuration not stated),.,22µM*,.,.,-15%,1%
Cc1onc(-c2ccccc2)c1C(=O)Oc1cccnc1,-8,-7%,-11%,?,-5%[46.1 µM],15%[38.3 µM]
O=C(Cn1c(NCCO)nc2ccccc21)c1ccco1,-10[1.84 µM],9%,-6%,-19,-8%[46.1 µM],57%[38.3 µM]
CCCN1C(=S)SC(C)(C)C1/[N+]([O-])=C/c1ccc(S(=O)(=O)NC)cc1 (configuration not stated),.,-11%,.,.,25%,.
CCCCn1c(SCC(=O)N2CCC(C)CC2)nc2ccsc2c1=O,6,11µM*,-15%,-22,?,1%[38.3 µM]
O=C1Oc2ccccc2C(=O)/C1=C/N1CCN(c2ccccc2F)CC1,.,18µM*,.,.,4%,10%
CCC(=O)OCCNc1cc(Sc2nc3ccccc3s2)c2nonc2c1[N+](=O)[O-],17,8.9µM*,3.2µM*,16,?,11%[38.3 µM]
CCCCC(=O)Nc1cc2nn(-c3ccc(OC)cc3)nc2cc1C,8,?,?,-6,-3%[46.1 µM],?
NC(=O)COC(=O)c1ccc(NS(=O)(=O)c2ccc3c(c2)OCCO3)cc1,.,.,.,.,13%,.
COc1cc(OC)cc(C(=O)NNC(=S)Nc2ccc(S(N)(=O)=O)cc2)c1,.,11µM*,.,.,14%,1%
O=C(COC(=O)C1CC2C=CC1C2)Nc1cccc(S(=O)(=O)N2CCCCC2)c1 (configuration not stated),-2,?,-6%,26,-10%,3%
Cc1cc(C)c2[nH]c(O)c(N=NC(=S)NCC3CCCO3)c2c1 (configuration not stated),.,0.079µM*,-15%,-12,-8%,6%
CCCOc1ccc(N2CC(C(=O)Nc3ccc4c(c3)OCO4)CC2=O)cc1 (configuration not stated),-13,3%,-8%,1,9%[46.1 µM],7%
Cc1nc2ccccn2c1C(=O)NC1CCCCC1,-3,?,?,-105*,-3%[46.1 µM],6%[38.3 µM]
COc1ccc(-c2nn(-c3ccccc3)cc2/C=C2/SC(=S)N(Cc3ccco3)C2=O)c(C)c1,-8,-9%,-9%,23,-8%[46.1 µM],0%[38.3 µM]
C=CCSc1nc2c(c(=O)[nH]1)C(c1ccccc1)C(C#N)=C(N)O2 (configuration not stated),.,.,.,.,-50%,.
COc1ccc(C(=O)c2sc3nc(C)cc(-c4cccs4)c3c2N)cc1OC,.,6%,-11%,-82*,-28%,7%
CCN(CC)S(=O)(=O)c1ccc(Cl)c(NC(C)=O)c1,.,?,.,.,5%,7%
CC(=O)Nc1nnc(Cc2ccccc2)s1,-10,1%,-13%,-13,-2%[46.1 µM],7%[38.3 µM]
SMILES,IMPase cell inh,ALDH1A1 inh,HPGD inh,PNC assembly inh,NPSR antagonist,IMPase Li inh
CC(=O)[C@@H](C)CCO[C@@]1(C)OCC[C@@H]1C,.,9%[13.5 µM],-1%,.,.,3%
O=C(CN1C(=O)CSc2ccccc21)NC1CCCC1,1,-10%,.,?,-10%[46.1 µM],.
N#CC(C#N)=C(N)/C(C#N)=C/c1ccc(O)cc1,-27,2.2µM*,?,.,18%[46.1 µM],?
O=C(CCC1CCCCC1)Nc1c2c(nn1-c1ccc(F)cc1)CS(=O)(=O)C2,-1,10µM*,-7%,-12,-19%[46.1 µM],-4%[38.3 µM]
O=C(CN1CCOCCOCCOCC1)Nc1ccccc1,3,?,-5%,15,-1%[46.1 µM],3%[38.3 µM]
CCCN(CCC)C(C(=O)Nc1cccc(OC)c1)c1ccccc1 (configuration not stated),7,?,-12%,?,-39%[46.1 µM],15%[38.3 µM]
Cc1cc(C(F)(F)F)c(C#N)c(SCC(=O)Nc2nc3ccccc3s2)n1,4,-2%,-22%,24,-20%[46.1 µM],-7%
Oc1ccc2ccccc2c1C=NCc1ccccc1,.,.,.,.,-13%[7.67 µM],.
CCOc1cc(C=O)cc(Br)c1OCC(=O)NCCc1ccccc1,.,6.3µM*,.,.,-45%,0%
COc1ccc(S(=O)(=O)NCc2ccccn2)cc1,3,4%,2%,-14,14%[46.1 µM],28%[38.3 µM]
O=C(COC(=O)c1cnc(Cl)c(Cl)c1)NCc1ccc2c(c1)OCO2,5,2.2µM*,-3%,8,16%,-7%
Cc1ccc(-c2csc3ncn(-n4c(C)ccc4C)c(=O)c23)o1,10,32µM*,28µM*,?,-26%[46.1 µM],20%[38.3 µM]
COc1ccc(CCNC(=O)c2ccc(N3CCCC3=O)cc2)cc1,0,-1%,-11%,-22,-3%[46.1 µM],26%[38.3 µM]
Cc1ccc(S(=O)(=O)c2ccc(C)cc2)cc1,-1,13%,-19%,7,-7%[46.1 µM],11%[38.3 µM]
N#C/C(=C/c1ccc(O)c(O)c1)C(=O)OC/C=C/c1ccccc1,.,4.5µM*,.,.,.,29%
CC(=O)c1cccc(-n2c(CCC(=O)O)ccc2-c2cccs2)c1,10,7.9µM*,-9%,52,-7%[46.1 µM],20%[38.3 µM]
CC(C)(C)OC(=O)N1CCC(c2cc(=O)n3[nH]c(-c4ccc(Cl)cc4)cc3n2)CC1,0,7%,-14%,-84*,0%[46.1 µM],-8%[38.3 µM]
Cc1sc2nc(SCC(=O)NCc3cccs3)[nH]c(=O)c2c1C,7,6%,25µM*,6,?,2%[38.3 µM]
CCOc1cc(/C=N/NC(N)=O)cc(Br)c1OCc1ccccc1F,.,9%,0%,-92*,10%,1%
Cc1n[nH]c(=S)n1/N=C/c1ccccc1OCc1ccc(Cl)cc1,11,-6%,10µM*,?,-25%[46.1 µM],-1%[38.3 µM]
O=C(Nc1cccc(C(=O)N2CCCC2)c1)c1ccccc1Cl,5,4µM*,-16%,-21,-4%[46.1 µM],15%[38.3 µM]
COc1cc(Cl)cc(/C=C/c2ccc3ccccc3n2)c1OC(C)=O,.,?,?,-101*,-60%,3%
